The campaign covered roughly 5,500 compounds. About 2,000 (36%) were called active. Roughly 18% stayed inconclusive and do not appear here. Cut-off read from the data, not from the text of the source: active = normalized growth mostly below about 0.91 (no sharp cut-off); inconclusive = no clear call, values can overlap the other calls; inactive = mostly above about 0.92. This is one part of the list.
Assay: chemical genetic growth profiling, strain panel (AID 1159580);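 note: tested at 20 µM; growth read once vehicle control cultures reached saturation at 30 °C; 1 = growth at the plate median or of vehicle wells; lower values mean less growth of the strain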
Conditions: S. cerevisiae deletion strains, growth OD

Measured: normalized growth

O=C(O)/C=C/C=C/c1ccc2c(c1)OCO2
inactive: locus YHR030C, strain SLT2, active compounds read low 0.899 | locus YHR079C, strain IRE1, active compounds read low 0.884 | locus YJL095W, strain BCK1, active compounds read low 0.897 | locus YJR066W, strain TOR1, active compounds read low 0.873 | locus YLR113W, strain HOG1, active compounds read low 0.958 | locus YNL183C, strain NPR1, active compounds read low 0.886 | locus YOR231W, strain MKK1, active compounds read low 0.893 | locus YPL256C, strain CLN2, active compounds read low 0.945
